Reference: PubChem BioAssay (Tox21)
Calls of active or inactive are those of the source. A call without a number means that no potency is given here. Calls come from the whole dose curve; as a rule, active = well fitted activation curve with a large enough effect in the repeat runs; inconclusive = weak or mixed curves; inactive = flat fitted curve, though single readings scatter.

assay: A CellTox Green Cytotoxicity Assay to monitor cytotoxicity in HepG2 cells - 0 hour (AID 1224882); details: CellTox Green fluorescence; series mostly up to 76.8 µM; note: nearly all actives have a fitted effect of over 35% in size
Text: National Center for Advancing Translational Sciences [NCATS]
NIH Chemical Genomics Center [NCGC]
U.S. Environmental Protection Agency [EPA]
National Institutes of Environmental Health Sciences [NIEHS]
National Toxicology Program [NTP]
Cell-based models are critical for drug discovery. Determining the natural cytotoxic effects resulting from test compounds is an essential research activity. A CellTox Green Cytotoxicity Assay to monitor cytotoxicity in real time of continues cell culture during 40 hours of the compound treatment was used to screen Tox21 10K library compounds in HepG2 cells. CellTox Green Cytotoxicity Assay is a nonlytic, homogeneous, biofluorescent method to measure cytotoxicity in cell culture after experimental manipulation. The assay system uses a proprietary asymmetric cyanine dye that is excluded from viable cells but preferentially stains the dead cell's DNA. […] Viable cells produce no appreciable increases in fluorescence. Therefore, the fluorescence signal produced by the binding interaction with dead cell DNA is proportional to cytotoxicity.
The mixture of HepG2 cell suspension and reagents were dispensed at 600cells/6 ul/well in 1536-well tissue culture treated black solid bottom plates using a Multidrop dispenser. After the assay plates were incubated at a 37 C/5% CO2 incubator for 5 hours, 23 nL of compounds dissolved in DMSO, positive and negative controls was transferred to the assay plate by a pintool work station. The plates were incubated at 37 C for 40 hours. The fluorescence intensity were measured at 0h, 8h, 16h, 24h, 32h and 40h time points using ViewLux plate reader during compound treatment.
Potency is the fitted concentration of half-maximal effect.

Q: For `O.O.O.O.O.O.O.O=S(=O)([O-])[O-].[Co+2]`, which Potency is on record?
A: inactive

Q: For `c1cc[n+]2c(c1)-c1cccc[n+]1CC2`, which Potency is on record?
A: inactive

Q: For `CCc1cccc(C)c1N(C(=O)CCl)[C@@H](C)COC`, which Potency is on record?
A: inactive

Q: With `N#Cc1ccc(N(CC(N)=O)CC(F)(F)F)cc1C(F)(F)F` as the molecule, how does the Potency read?
A: inactive

Q: For `CC1CN1` (stereo not given), which Potency is on record?
A: inactive

Q: Which Potency does the source give for `CC(Cc1ccc2c(c1)OCO2)NO` (stereo not given) here?
A: inactive

Q: With `CCC(C)Br` (stereo not given) as the molecule, how does the Potency read?
A: inactive

Q: For `O=[N+]([O-])[O-].[Tl+]`, which Potency is on record?
A: inactive

Q: For `CCOC(=O)Cc1ccccc1`, which Potency is on record?
A: inactive

Q: For `O=C(N[C@H]1N=C(c2ccccc2F)c2cccc3c2N(CC3)C1=O)c1cc2ccccc2[nH]1`, which Potency is on record?
A: inactive

Q: For `BrCCCBr`, which Potency is on record?
A: inactive

Q: For `CC[N+]1(CC)CCC(OC(=O)C(O)(c2ccccc2)c2ccccc2)C1` (stereo not given), which Potency is on record?
A: inactive

Q: Which Potency does the source give for `Clc1ccc(C(c2ccc(Cl)cc2)C(Cl)Cl)cc1` here?
A: inactive

Q: With `CN1C(=O)[C@@H](NC(=O)c2cc3ccccc3[nH]2)N=C(c2ccccc2)c2ccccc21` as the molecule, how does the Potency read?
A: inactive

Q: Which Potency does the source give for `CCC(OC(C)=O)C(CC(C)NC)(c1ccccc1)c1ccccc1` (stereo not given) here?
A: inactive

Q: Which Potency does the source give for `CCCCC/C=C\C/C=C\C/C=C\C/C=C\CCCC(=O)NCC(=O)O` here?
A: inactive

Q: With `O=C(Nc1ccc(F)cc1F)c1cccnc1Oc1cccc(C(F)(F)F)c1` as the molecule, how does the Potency read?
A: inactive

Q: With `CCC[CH2][Sn]([CH2]CCC)([CH2]CCC)[CH2]CCC` as the molecule, how does the Potency read?
A: 38.9 µM (active)

Q: Which Potency does the source give for `N#CCCl` here?
A: inactive

Q: With `O=C(NC(=O)c1c(F)cccc1F)Nc1ccc(Oc2ccc(C(F)(F)F)cc2Cl)cc1F` as the molecule, how does the Potency read?
A: inactive

Q: Which Potency does the source give for `Oc1cccc(Cl)c1Cl` here?
A: inactive

Q: For `CSC1=N[C@@](C)(c2ccccc2)C(=O)N1Nc1ccccc1`, which Potency is on record?
A: inactive

Q: For `CCCCCON=O`, which Potency is on record?
A: inactive

Q: With `CCN(CC)C(=S)S` as the molecule, how does the Potency read?
A: inactive

Q: Which Potency does the source give for `COc1c2c(cc3c1OCO3)CCN(C)C2` here?
A: inactive

Q: For `COc1nc(C)nc(NC(=O)NS(=O)(=O)c2ccccc2Cl)n1`, which Potency is on record?
A: inactive

Q: For `[Cl-].[Cl-].[Cl-].[Yb+3]`, which Potency is on record?
A: inactive

Q: With `CC1=C2C[C@H]3[C@@H](CC=C4C[C@@H](O)CC[C@@]43C)[C@@H]2CC[C@]12O[C@@H]1C[C@H](C)CN[C@H]1[C@H]2C` as the molecule, how does the Potency read?
A: inactive

Q: With `BrCC(Br)(Br)Br` as the molecule, how does the Potency read?
A: inactive

Q: With `O=NN(CCO)CCO` as the molecule, how does the Potency read?
A: inactive

Q: For `Clc1ccc(C(Cl)(Cl)Cl)cc1Cl`, which Potency is on record?
A: inactive

Q: With `COP(=S)(OC)Oc1nc(Cl)c(Cl)cc1Cl` as the molecule, how does the Potency read?
A: inactive

Q: Which Potency does the source give for `CO/N=C(/C1=NOCCO1)c1ccccc1Oc1ncnc(Oc2ccccc2Cl)c1F` here?
A: inactive

Q: With `CNN` as the molecule, how does the Potency read?
A: inactive

Q: With `c1csc(-c2ccc(-c3cccs3)s2)c1` as the molecule, how does the Potency read?
A: inactive

Q: For `ClC1(Cl)C2(Cl)C3(Cl)C4(Cl)C(Cl)(Cl)C5(Cl)C3(Cl)C1(Cl)C5(Cl)C24Cl` (stereo not given), which Potency is on record?
A: inactive

Q: For `CSC(=O)c1c(C(F)F)nc(C(F)(F)F)c(C(=O)SC)c1CC(C)C`, which Potency is on record?
A: inactive

Q: For `CCCCC(CC)COC(=O)c1ccccc1C(=O)OCC(CC)CCCC` (stereo not given), which Potency is on record?
A: inactive

Q: For `[F][Sn]([c]1ccccc1)([c]1ccccc1)[c]1ccccc1`, which Potency is on record?
A: inactive

Q: For `CSSC`, which Potency is on record?
A: inactive
